This passage reports inhibition results from PubChem BioAssay AID2315 (National Center for Advancing Translational Sciences (NCATS), 2010).

The campaign covered roughly 290,000 compounds. About 27,000 (9.3%) were called active. The sample holds actives, similar compounds and a random draw of the others, so the mix is not that of the screen. No stated cut-off is given here; in the data, active means inhibition mostly above about 28% (no sharp cut-off); inactive means mostly below about 43%.

A short description of this test: A qHTS for Small Molecule Inhibitors of Shiga Toxin. Further: 0% is about no effect. Particulars: Vero cells, Shiga toxin protein synthesis inhibition reporter; at 38.7 µM, active compounds read high.
Turning to `CCc1nn(-c2cc(Oc3cccc4ccccc34)nc(-c3ccccc3)n2)c(N)c1C#N`, the inhibition is -16.3% (inactive). The value for `CCOC(=O)CSc1nnc(CNc2ccc(F)cc2)o1` was -20.4% (inactive); that for `CC1CCCC(C)N1/N=C/c1ccccc1OC(F)F` (centres undefined) was -12.3% (inactive). The value for `O=S(=O)(NC1CCCCC1N1CCC(O)CC1)c1ccc(Cl)cc1` (centres undefined) was -13.2% (inactive). Next, `Cc1cccc(CSc2ccc(-c3cccs3)nn2)c1`: 36.9% (active). On to `COc1cccc(C(=O)c2cc3ccc(O)cc3oc2=O)c1`, for which the inhibition was 21.7% (inactive). The value for `CCOC(=O)C(C)n1cnc2c(nnn2-c2cccc(OC)c2)c1=O` (centres undefined) was 41% (active). Consider `CN(CC(=O)Nc1ccccc1F)CC(=O)Nc1ccccc1Br`, for which the inhibition is 13% (inactive).

As to `Cc1cc(NC(=O)CSc2nnnn2-c2ccc(F)cc2)no1`, the inhibition is 24.2% (inactive).

Take `COc1ccc(CNC(=O)c2ccc3oc(C(C)C)nc3c2)cc1`: the inhibition was 51.4% (active).

On to `Brc1ccc(-c2csc(N/N=C/c3cccnc3)n2)cc1`, for which the inhibition was 37% (inactive). Next, `COc1ccc(C(=O)NC2CC(C)(C)NC(C)(C)C2)cc1OC`: 2.67% (inactive). Next, `CCOC(=O)c1c(S(=O)(=O)Nc2cccc(Cl)c2)c(C)n(C)c1C`: -10.6% (inactive); `CCCC(=O)N1c2ccc(-c3csc(N)n3)cc2CC1C` (centres undefined): 71.3% (active).

For `Cc1cc(-c2ccc(S(=O)(=O)N3CCc4ccccc4C3)s2)on1`, the inhibition was -19.6% (inactive). The value for `Cc1ccc(S(=O)(=O)NCC(=O)Nc2ccc3c(c2)OCCO3)cc1` was -18.4% (inactive).

In the case of `COc1ccc2c(CC(=O)N3CCc4cc(OC)c(OC)cc4C3)coc2c1`, the inhibition was -3.55% (inactive). The value for `COc1cccc(CNC(=O)C2CC(=O)N(C3CCCCCCC3)C2)c1` (centres undefined) was -10.4% (inactive).

Consider `CC(=O)NS(=O)(=O)c1ccc(NC(=O)C2C3C=CC(C3)C2C(=O)O)cc1` (centres undefined), for which the inhibition was -8.78% (inactive).

As to `CCn1c(SCC(=O)c2ccc(Cl)s2)nnc1-c1cccs1`, the inhibition is 73.6% (active). The value for `COc1ccc(CNc2ncnc3ccccc23)cc1` was -14.9% (inactive); that for `O=C(NCCc1ccccc1)C1CC1` was 8.81% (inactive). As for `O=C(NCc1cccs1)c1ccc(CS(=O)Cc2ccccc2Cl)o1` (centres undefined), the inhibition was -8.99% (inactive). On to `CC(=O)c1sc(NC(=O)c2ccc(C)cc2)nc1C`, for which the inhibition is 107% (active). Next, `Cc1cc(Cl)c2oc(C(=O)NC(C)c3ccncn3)c(C)c2c1` (centres undefined): 14.6% (inactive); `COC(=O)c1cccc([N+](=O)[O-])c1CS(=O)(=O)c1ccc(C)cc1`: -10.2% (inactive); `CCS(=O)(=O)c1cc([N+](=O)[O-])c(Sc2ccccc2N)s1`: 101% (active). Next, `CC(C)CC(=O)N1CCN(Cc2ccccc2Br)CC1`: 15.6% (inactive); `CSc1ccccc1N1CCN(CCCCCC(=O)NC2CCCc3ccccc32)CC1` (centres undefined): -5.33% (inactive). The value for `COC(=O)c1sccc1NS(=O)(=O)c1ccc(F)cc1F` was 11.9% (inactive); that for `Cc1sc2ncn(CC(=O)NCCCC(=O)N3CCN(c4ccccc4F)CC3)c(=O)c2c1C` was -6.47% (inactive). As for `CC(C)CNC(=S)Nc1ccc(F)cc1`, the inhibition is 13.2% (inactive). In the case of `CC(=O)Nc1ccc(NC(=O)CCCNC(=O)c2ccc(Cl)cc2)cc1`, the inhibition is 3.88% (inactive).

Take `O=C(Nc1nnc(SCc2c(Cl)cccc2Cl)s1)C1CCCO1` (centres undefined): the inhibition was 86.4% (inactive). The value for `CSc1ccc(S(=O)(=O)N2CCC(C(=O)NCc3ccncc3)CC2)cc1` was -6.82% (inactive); that for `O=C(NCCN1CCCC(O)C1)c1cc(COc2c(F)cccc2F)on1` (centres undefined) was -6.84% (inactive); that for `NC(=O)Nc1ccccc1C(=O)NCCc1ccccc1` was 83.7% (active). Turning to `CCCCNC(=O)C1CCC(=O)N1CCc1ccccc1` (centres undefined), the inhibition was 2.74% (inactive). As for `O=C(CCc1ccccc1)Nc1ccnn1C1CCN(Cc2ccc(OCCO)cc2)CC1`, the inhibition was 27.8% (inactive). The value for `S=c1[nH]nc(-c2cccnc2)n1/N=C/C(Cl)=C\c1ccccc1` was 48.2% (inactive); that for `Cc1ccc2c(c1)c1ncn(CCC3=CCCCC3)c(=O)c1n2C` was 1.3% (inactive). Regarding `O=C(NC(=S)Nc1cccc(-c2ccc(CO)o2)c1)c1cccs1`, the inhibition is 127% (active).

With `Cc1ccccc1NC(=O)CSc1ccc2nnc(-c3ccccn3)n2n1`, the inhibition is 15.7% (inactive). Next, `CCN(CC)S(=O)(=O)c1ccc(N2CCN(C)CC2)c(NC(=O)Nc2ccccc2F)c1`: 19.8% (inactive).

As for `COc1ccc2c(Cl)c(-c3nnco3)sc2c1`, the inhibition is -0.739% (inactive). Regarding `Cc1ccc(SC(=O)COc2ccc(C)c(C)c2)cc1`, the inhibition is -26.3% (inactive).

Regarding `CCCNC(=O)c1ccc(N2CCC3(CC2)CC(c2ccc(Cl)cc2)=NO3)c([N+](=O)[O-])c1`, the inhibition was 0.364% (inactive). Next, `COc1cc(C2NC(=O)NC(c3ccccc3)=C2C(C)=O)c(Br)cc1OCC(N)=O` (centres undefined): -4.39% (inactive); `COc1cccc(OCCCN2CCCCCC2)c1`: 11.6% (inactive); `CCOc1ccc(C(=O)Nc2c3c(nn2-c2ccccc2)CS(=O)(=O)C3)cc1`: -5.21% (inactive).

Turning to `CC1CCCCN1C(=O)Cn1c(=O)oc2cc(S(=O)(=O)N3CCCCC3)ccc21` (centres undefined), the inhibition is 12.7% (inactive). Regarding `NC(=O)CSc1nnc(NC(=O)c2ccc(Br)o2)s1`, the inhibition was 15.2% (inactive). On to `Cc1cc2occ(CC(=O)NNC(=O)c3ccccc3F)c2cc1C`, for which the inhibition was 18% (inactive).

Turning to `CN(C(=O)CN1C(=O)S/C(=C\c2ccccc2F)C1=O)C1CCS(=O)(=O)C1` (centres undefined), the inhibition is -0.834% (inactive). Next, `Cc1cccc(N2C(=O)SC(N(CC(=O)O)c3cccc(C)c3)C2=O)c1` (centres undefined): 49.7% (inactive); `O=C(COC(=O)c1ccc(O)cc1)Nc1nccs1`: 28% (inactive). For `Nc1cc(N)nc(SCc2cccc(F)c2)n1`, the inhibition is 62.3% (active). The value for `COC(=O)c1c(NC(=O)COc2ccc(Cl)cc2Cl)sc2c1CC(C)(C)NC2(C)C` was -5.3% (inactive); that for `CC(=O)c1ccc(NC(=O)c2ccc(-n3cncn3)c([N+](=O)[O-])c2)cc1` was -21.9% (inactive); that for `Cc1cc2cc3c(N)[nH]nc3nc2cc1C` was 40.9% (active).

As to `Cc1cc(C)cc(OCC(=O)NC(C)c2ccccc2)c1` (centres undefined), the inhibition was 16.2% (inactive). The value for `Cc1ccc(S(=O)(=O)N(C)C)cc1NC(=O)COC(=O)C1COc2ccccc2O1` (centres undefined) was -6.06% (inactive).

For the molecule `O=C(Nc1ccccc1)Nc1ccc(C(F)(F)F)cn1`, the inhibition is 53% (active). Next, `O=C(CSc1nc2ccccc2[nH]1)Nc1nc(-c2ccccc2)c(-c2ccccc2)o1`: -6.45% (inactive); `CCOc1cc(C)ccc1OCc1nnc(SCC(=O)Nc2cccc(C(=O)O)c2)n1-c1ccccc1`: 9.89% (inactive). For `NS(=O)(=O)c1ccc(NC(=O)COC(=O)c2c3c(nc4ccccc24)/C(=C\c2ccc4c(c2)OCO4)CCC3)cc1`, the inhibition is 3.72% (active).

As to `Cn1c(CN2CCOCC2)nc2cc(NC(=O)c3ccc(Cl)cc3)ccc21`, the inhibition was 69.5% (active).

In the case of `Cc1cc(C(=O)NNC(=S)Nc2ccccc2C)cs1`, the inhibition was 66.8% (active). Next, `O=C(CSc1ncnc2c1oc1ccccc12)NC1CCCC1`: -5.84% (inactive); `COc1ccc(NC(=O)CSc2ncnc3[nH]ncc23)cc1`: -13.5% (inactive); `Cc1ccccc1Nc1c(-c2ccccc2)nc2ncccn12`: 19.2% (inactive). For the molecule `COc1ccc(CCNS(=O)(=O)c2cc3c(cc2C)NC(=O)CO3)cc1OC`, the inhibition was 14.5% (inactive). The value for `Cc1occc1C(=O)Nc1nnc(-c2ccncc2)s1` was 28.4% (inactive).

Consider `COc1ccc2cc(S(=O)(=O)Nc3ccccn3)ccc2c1`, for which the inhibition is -1.18% (inactive). Next, `Cc1ccc(S(=O)(=O)N2CCN(C(=O)N3CCOCC3)CC2)c(C)c1`: -2.32% (inactive); `O=C(CC1Nc2ccccc2NC1=O)Nc1ccccc1NC(=O)CC1Nc2ccccc2NC1=O` (centres undefined): 73.6% (active).

On to `CCCC(=O)Nc1nc2ccc(NC(=O)c3cccnc3)cc2s1`, for which the inhibition is 89.7% (inactive). For `COc1ccc(OCc2cccc(C(=O)N3CCCC3)c2)cc1`, the inhibition is 147% (active).

For the molecule `CC1CCCN(S(=O)(=O)c2ccc(-c3ccc(=O)[nH]n3)o2)C1` (centres undefined), the inhibition was -5.12% (inactive). `CC(=O)NCCC(=O)Nc1cc(S(=O)(=O)N2CCCCC2)ccc1Oc1cccc(C)c1`: the inhibition was -10.6% (inactive). `COCCOC1CCN(C(=O)c2ccc(OC)c(OC3CCN(C(C)C)CC3)c2)CC1`: the inhibition is 3.86% (inactive). The value for `Cc1nc2cc(NC(=O)NCc3ccccc3)ccc2o1` was 44.8% (active); that for `CCCNC(=O)CSc1nc(Cc2ccccc2)nc2ccccc12` was -9.69% (inactive).

In the case of `CCOC(=O)CSc1nnc(CNc2nc(-c3ccccc3)cs2)n1C`, the inhibition was 9.53% (inactive). Next, `O=C(O)CSCc1nc2ccccc2s1`: 49.5% (inactive); `O=C(NC(=S)Nc1ccccc1N1CCCCC1)c1ccc(F)cc1`: -27.2% (inactive).

Take `COc1ccc(OCC(=O)NCCS(=O)(=O)N2CCN(c3ccc(F)cc3)CC2)cc1`: the inhibition is -4.29% (inactive). The value for `COc1cccc(Oc2ccc(N)cc2)c1` was 33.2% (active). Next, `Cc1cccc(-c2noc(CCC(=O)NC3CCCC3)n2)c1`: 24.9% (inactive).

Consider `Cc1cccc(N2CCN(C(=O)COCc3cc(-c4ccc5c(c4)OCO5)on3)CC2)c1C`, for which the inhibition is -8.35% (inactive). On to `CCCc1ccc(OCC(O)CN2CCN(C(=O)OCC)CC2)cc1` (centres undefined), for which the inhibition was -4.04% (inactive).

On to `O=C(Cc1ccsc1)N1CCN(S(=O)(=O)c2cc(C(F)(F)F)cc(C(F)(F)F)c2)CC1`, for which the inhibition was -17.3% (inactive).

With `Cc1ccc(-n2ncc3c2CC(C)(C)CC3NC(=O)Cc2c(C)noc2C)cc1` (centres undefined), the inhibition was -6.91% (inactive). As to `COc1cccc(-n2cc3c(c2-c2ccccc2)c(=O)n(C)c(=O)n3C)c1`, the inhibition is 104% (active).

What is called inhibition is the relative decrease from the control value, in per cent.
